# Assay results reported in PubChem BioAssay AID1159580 (chemical genetic matrix, 2015).
# Hit rate of the full screen: of about 5,500 compounds, about 2,000 (36%) were called active. Not shown: some 18% with an inconclusive outcome. The list shows a part of the results. Values without a mark were called inactive. Rule as the data show it: active = normalized growth mostly below about 0.91 (no sharp cut-off); inconclusive = no clear call, values can overlap the other calls; inactive = mostly above about 0.92.
# Experiment: chemical genetic growth profiling, strain panel (AID 1159580);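 also: tested at 20 µM; growth read once vehicle control cultures reached saturation at 30 °C; 1 = growth at the plate median or of vehicle wells; lower values mean less growth of the strain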
# Conditions: S. cerevisiae deletion strains, growth OD
smiles,measurement,setting,value
CCS(=O)(=O)Nc1cccc(C(=C2CCCCC2)c2cnc[nH]2)c1,normalized growth,"locus YAL013W, strain DEP1, hits give low values",0.982
same,normalized growth,"locus YAL040C, strain CLN3, hits give low values",1
same,normalized growth,"locus YDR150W, strain NUM1, hits give low values",1.02
same,normalized growth,"locus YDR363W, strain ESC2, hits give low values",0.974
same,normalized growth,"locus YER002W, strain NOP16, hits give low values",1.04
same,normalized growth,"locus YGR229C, strain SMI1, hits give low values",1
same,normalized growth,"locus YNL153C, strain GIM3, hits give low values",1.03
same,normalized growth,"locus YNL175C, strain NOP13, hits give low values",1
same,normalized growth,"locus YNL197C, strain WHI3, hits give low values",1
same,normalized growth,"locus YNL224C, strain SQS1, hits give low values",1.01
same,normalized growth,"locus YNL322C, strain KRE1, hits give low values",0.994
same,normalized growth,"locus YOR083W, strain WHI5 (second series), hits give low values",1.02
Cc1ccc(S(=O)(=O)Nc2ccc(Oc3ccc(F)cc3)cc2)cc1,normalized growth,"locus YAR019C, strain CDC15, hits give low values",0.98
same,normalized growth,"locus YBL105C, strain PKC1, hits give low values",0.977
same,normalized growth,"locus YBR135W, strain CKS1, hits give low values",0.983
same,normalized growth,"locus YBR136W, strain MEC1, hits give low values",0.985
same,normalized growth,"locus YBR160W, strain CDC28, hits give low values",0.976
same,normalized growth,"locus YDL017W, strain CDC7, hits give low values",0.985
same,normalized growth,"locus YDL028C, strain MPS1, hits give low values",0.987
same,normalized growth,"locus YDL101C, strain DUN1, hits give low values",0.982
same,normalized growth,"locus YDL108W, strain KIN28, hits give low values",0.977
same,normalized growth,"locus YDL132W, strain cdc53, hits give low values",0.974
same,normalized growth,"locus YDL214C, strain PRR2, hits give low values",0.907
same,normalized growth,"locus YDR052C, strain DBF4, hits give low values",0.979
same,normalized growth,"locus YDR054C, strain cdc34, hits give low values",0.975
same,normalized growth,"locus YDR226W, strain ADK1, hits give low values",0.983
same,normalized growth,"locus YDR477W, strain SNF1, hits give low values",0.927
same,normalized growth,"locus YER123W, strain YCK3, hits give low values",0.866
same,normalized growth,"locus YER133W, strain GLC7, hits give low values",0.93
same,normalized growth,"locus YFL009W, strain cdc4, hits give low values",0.983
same,normalized growth,"locus YFL029C, strain CAK1, hits give low values",0.977
same,normalized growth,"locus YFR003C, strain YPI1, hits give low values",0.979
same,normalized growth,"locus YFR019W, strain FAB1, hits give low values",0.95
same,normalized growth,"locus YFR028C, strain CDC14, hits give low values",0.972
same,normalized growth,"locus YGR040W, strain KSS1, hits give low values",0.915
same,normalized growth,"locus YGR052W, strain FMP48, hits give low values",0.91
same,normalized growth,"locus YGR092W, strain DBF2, hits give low values",0.839
same,normalized growth,"locus YHR030C, strain SLT2, hits give low values",0.767 (active)
same,normalized growth,"locus YHR079C, strain IRE1, hits give low values",0.876
same,normalized growth,"locus YHR082C, strain KSP1, hits give low values",0.895
same,normalized growth,"locus YHR205W, strain SCH9, hits give low values",0.926
same,normalized growth,"locus YIL147C, strain SLN1, hits give low values",0.992
same,normalized growth,"locus YJL095W, strain BCK1, hits give low values",0.9
same,normalized growth,"locus YJL128C, strain PBS2, hits give low values",0.946
same,normalized growth,"locus YJL157C, strain FAR1, hits give low values",0.908
same,normalized growth,"locus YJR016C, strain ILV3, hits give low values",0.981
same,normalized growth,"locus YJR066W, strain TOR1 (second series), hits give low values",0.892
same,normalized growth,"locus YJR066W, strain TOR1, hits give low values",0.968
same,normalized growth,"locus YKL048C, strain ELM1, hits give low values",0.934
same,normalized growth,"locus YKL067W, strain YNK1, hits give low values",0.905
same,normalized growth,"locus YKL101W, strain HSL1, hits give low values",0.887
same,normalized growth,"locus YKL193C, strain SDS22, hits give low values",0.978
same,normalized growth,"locus YKL203C, strain TOR2, hits give low values",0.979
same,normalized growth,"locus YLR113W, strain HOG1, hits give low values",0.739 (active)
same,normalized growth,"locus YLR133W, strain CKI1, hits give low values",0.916
same,normalized growth,"locus YLR403W, strain SFP1, hits give low values",0.914
same,normalized growth,"locus YML070W, strain DAK1, hits give low values",0.868
same,normalized growth,"locus YMR001C, strain CDC5, hits give low values",0.986
same,normalized growth,"locus YMR205C, strain PFK2 (second series), hits give low values",0.918
same,normalized growth,"locus YMR277W, strain FCP1, hits give low values",0.985
same,normalized growth,"locus YNL006W, strain LST8, hits give low values",0.996
same,normalized growth,"locus YNL020C, strain ARK1, hits give low values",0.898
same,normalized growth,"locus YNL161W, strain CBK1, hits give low values",0.978
same,normalized growth,"locus YNL183C, strain NPR1, hits give low values",0.836
same,normalized growth,"locus YNL207W, strain RIO2, hits give low values",0.985
same,normalized growth,"locus YNL222W, strain SSU72, hits give low values",0.969
same,normalized growth,"locus YNL307C, strain MCK1 (second series), hits give low values",0.873
same,normalized growth,"locus YOL078W, strain AVO1, hits give low values",0.978
same,normalized growth,"locus YOL136C, strain PFK27, hits give low values",0.88
same,normalized growth,"locus YOR061W, strain CKA2, hits give low values",0.898
same,normalized growth,"locus YOR119C, strain RIO1, hits give low values",0.981
same,normalized growth,"locus YOR231W, strain MKK1, hits give low values",0.849
same,normalized growth,"locus YOR329C, strain SCD5, hits give low values",0.983
same,normalized growth,"locus YPL031C, strain PHO85, hits give low values",0.913
same,normalized growth,"locus YPL153C, strain RAD53, hits give low values",0.862
same,normalized growth,"locus YPL204W, strain HRR25, hits give low values",0.896
same,normalized growth,"locus YPL209C, strain IPL1, hits give low values",0.979
same,normalized growth,"locus YPL256C, strain CLN2, hits give low values",0.815 (active)
same,normalized growth,"locus YPR025C, strain CCL1, hits give low values",0.984
same,normalized growth,"locus YPR106W, strain ISR1, hits give low values",0.965
same,normalized growth,"locus YPR111W, strain DBF20, hits give low values",0.953
same,normalized growth,"strain NNK1, hits give low values",0.969
same,normalized growth,"strain TSCII, hits give low values",0.98
